From the supplement of paper PMC6522484
Structures can show the parent of a compound that is named as a salt. ± gives the standard deviation of the averaged measurements.

System: HCT116
Assay: cell viability (CellTiter-Glo) relative to plate median (fraction of plate median); higher = more viable cells
Settings: 10 µM; treatment time 24 h; reporter: TCF4/Wnt
Summary of the method: (§1)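 In 384-well plates, colorectal cancer lines with stable lentiviral 7TFP or TCF4/Wnt firefly luciferase reporters were seeded and, 24 h later, given kinase inhibitor library compounds at a final 10 µM for 24 h. A Tecan F500 reader measured firefly luciferase on one plate and CellTiterGlo on a parallel plate. Reported figures are two-replicate means of well signals normalised to the plate median, computed additively in webcellHTS2 without log transformation.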

Structure (SMILES) | cell viability
Cc1cc(Nc2cc(CN3CCOCC3)c3nc(C)c(Cc4ccc(Cl)cc4F)n3n2)n[nH]1 | 0.975 ± 0.12
CC[C@H](CO)Nc1nc(NCc2ccccc2)c2ncn(C(C)C)c2n1 [Roscovitine (Seliciclib, CYC202)] | 0.923 ± 0.12
CO[C@H]1C[C@@H]2CC[C@@H](C)[C@@](O)(O2)C(=O)C(=O)N2CCCC[C@H]2C(=O)O[C@H]([C@H](C)C[C@@H]2CC[C@@H](OP(C)(C)=O)[C@H](OC)C2)CC(=O)[C@H](C)/C=C(\C)[C@@H](O)[C@@H](OC)C(=O)[C@H](C)C[C@H](C)/C=C/C=C/C=C/1C [Deforolimus (Ridaforolimus)] | 0.979 ± 0.044
O=C1NC(=O)[C@@H](c2cn3c4c(cccc24)CCC3)[C@@H]1c1c[nH]c2ccccc12 [ARQ 197 (Tivantinib)] | 0.593 ± 0.15
COc1cccc2cc(-c3nc([C@H]4CC[C@H](C(=O)O)CC4)n4ncnc(N)c34)[nH]c12 | 0.816 ± 0.0042
CO[C@H]1C[C@@H]2CC[C@@H](C)[C@@](O)(O2)C(=O)C(=O)N2CCCC[C@H]2C(=O)O[C@H]([C@H](C)C[C@@H]2CC[C@@H](OC(=O)C(C)(CO)CO)[C@H](OC)C2)CC(=O)[C@H](C)/C=C(\C)[C@@H](O)[C@@H](OC)C(=O)[C@H](C)C[C@H](C)/C=C/C=C/C=C/1C [Temsirolimus (Torisel)] | 1.125 ± 0.0071
CC(C)(O)CC(=O)NCCn1ccc2ncnc(Nc3ccc(Oc4cccc(C(F)(F)F)c4)c(Cl)c3)c21 | 1.17 ± 0.14
CCCS(=O)(=O)Nc1ccc(F)c(C(=O)c2c[nH]c3ncc(Cl)cc23)c1F | 1.12 ± 0.071
O=C(O)c1ccc2c(c1)nc(Nc1cccc(Cl)c1)c1ccncc12 [cx-4945 (Silmitasertib)] | 0.839 ± 0.042
COc1cc2c(Oc3ccc(NC(=O)C4(C(=O)Nc5ccc(F)cc5)CC4)cc3F)ccnc2cc1OCCCN1CCOCC1 | 0.845 ± 0.12
CN(C)CCOc1ccc(-c2nc(-c3ccncc3)c(-c3ccc4c(c3)CC/C4=N\O)[nH]2)cc1 | 1.2 ± 0.11
COc1cc2nccc(Oc3ccc(NC(=O)C4(C(=O)Nc5ccc(F)cc5)CC4)cc3)c2cc1OC [XL-184 free base (Cabozantinib)] | 1.095 ± 0.0071
CN1CC[C@H](c2c(O)cc(O)c3c(=O)cc(-c4ccccc4Cl)oc23)[C@H](O)C1 [Flavopiridol hydrochloride] | 0.865 ± 0.29
S=C(NCc1ccc2c(c1)OCO2)N1CCN(c2ncnc3c2oc2ccccc23)CC1 [Amuvatinib (MP-470)] | 1.15 ± 0.17
Cn1cnc(N)c2ncnc1-2 [3-Methyladenine] | 1.13 ± 0.014
Clc1ccc(Nc2nnc(Cc3ccncc3)c3ccccc23)cc1 [Vatalanib dihydrochloride (PTK787)] | 1.08 ± 0.13
O=c1cc(-c2cccc3c2Sc2ccccc2S3)oc(N2CCOCC2)c1 | 1.11 ± 0.035
CN1CCN(CCOc2cc(OC3CCOCC3)c3c(Nc4c(Cl)ccc5c4OCO5)ncnc3c2)CC1 [Saracatinib (AZD0530)] | 0.968 ± 0.0042
CNC(=O)Nc1ccc(-c2nc(N3CC4CCC(C3)O4)c3cnn(C4CCC5(CC4)OCCO5)c3n2)cc1 | 0.805 ± 0.11
CO[C@H]1C[C@@H]2CC[C@@H](C)[C@@](O)(O2)C(=O)C(=O)N2CCCC[C@H]2C(=O)O[C@H]([C@H](C)C[C@@H]2CC[C@@H](OCCO)[C@H](OC)C2)CC(=O)[C@H](C)/C=C(\C)[C@@H](O)[C@@H](OC)C(=O)[C@H](C)C[C@H](C)/C=C/C=C/C=C/1C [Everolimus (RAD001)] | 0.974 ± 0.094
N#C/C(=C\c1ccc(O)c(O)c1)C(=O)NCc1ccccc1 | 1.08 ± 0.028
Cc1cc(CN2CCN(c3c(Br)cnc4nc(-c5ccc(N6CCN(C)CC6)cc5)[nH]c34)CC2)no1 | 1.04 ± 0.014
COc1cc2ncnc(Nc3cccc(Cl)c3)c2cc1OC [AG-1478 (Tyrphostin AG-1478)] | 1.12 ± 0.014
Cc1c(NC(=O)OC[C@@H]2COCCN2)cn2ncnc(Nc3ccc4c(cnn4Cc4cccc(F)c4)c3)c12 | 1.13 ± 0.22
CCCS(=O)(=O)Nc1ccc(F)c(C(=O)c2c[nH]c3ncc(-c4ccc(Cl)cc4)cc23)c1F [Vemurafenib (PLX4032)] | 1.2 ± 0.05
COc1ccc(-c2cc3c(C)nc(N)nc3n([C@H]3CC[C@H](OCCO)CC3)c2=O)cn1 | 0.68 ± 0.15

System: SW480
Assay: as above
Settings: 10 µM; treatment time 24 h; reporter: 7TFP
Summary of the method: as §1

Structure (SMILES) | cell viability
OCCn1cc(-c2ccc3c(c2)CC/C3=N\O)c(-c2ccncc2)n1 | 1.145 ± 0.0071
Cn1cc(-c2ccc3ncc(Cc4ccc5ncccc5c4)n3n2)cn1 | 0.911 ± 0.032
CNC(=O)c1cccc(-c2ccc3c(N4CCOC[C@@H]4C)nc(N4CCOC[C@@H]4C)nc3n2)c1 | 1.07
CC(C)(C)Cn1c(N)nc2ccc(-c3[nH]c(C(C)(C)C)nc3-c3ccc(F)cc3)nc21 | 1.11
C[C@]1(O)C[C@@H](c2nc(-c3ccc4ccc(-c5ccccc5)nc4c3)c3c(N)nccn32)C1 [Linsitinib (OSI-906)] | 0.995 ± 0.021
CCN(CC)CCNC(=O)c1c(C)[nH]c(/C=C2\C(=O)Nc3ccc(F)cc32)c1C [Sunitinib Malate (Sutent)] | 1.02 ± 0.15
COc1cc(Nc2ncc(F)c(Nc3ccc4c(n3)N(COP(=O)(O)O)C(=O)C(C)(C)O4)n2)cc(OC)c1OC | 0.919 ± 0.028
Cc1cc(C(C)Nc2ccccc2)c2nc(N3CCOCC3)cc(=O)n2c1 (stereo not drawn) | 0.909 ± 0.071
Cn1cc(-c2ccc3nnc(Sc4ccc5ncccc5c4)n3n2)cn1 | 0.862 ± 0.014
N#Cc1c(O)c2c(-c3ccc(-c4ccccc4O)cc3)csc2[nH]c1=O | 0.922 ± 0.052
C#Cc1cccc(Nc2ncnc3cc(OCCOC)c(OCCOC)cc23)c1 [Erlotinib HCl] | 1 ± 0.013
N#CC(=C(/N)Sc1ccccc1N)/C(C#N)=C(\N)Sc1ccccc1N | 1.06 ± 0.05
Nc1cccc(-c2cc3c(Oc4cccc(O)c4)ncnc3[nH]2)c1 | 0.92 ± 0.018
CCOc1cc2ncc(C#N)c(Nc3ccc(F)c(Cl)c3)c2cc1NC(=O)/C=C/CN(C)C [Pelitinib (EKB-569)] | 1.28 ± 0.14
Cc1cc(Nc2cc(CN3CCOCC3)c3nc(C)c(Cc4ccc(Cl)cc4F)n3n2)n[nH]1 | 0.781 ± 0.14
CC[C@H](CO)Nc1nc(NCc2ccccc2)c2ncn(C(C)C)c2n1 [Roscovitine (Seliciclib, CYC202)] | 0.833 ± 0.039
CO[C@H]1C[C@@H]2CC[C@@H](C)[C@@](O)(O2)C(=O)C(=O)N2CCCC[C@H]2C(=O)O[C@H]([C@H](C)C[C@@H]2CC[C@@H](OP(C)(C)=O)[C@H](OC)C2)CC(=O)[C@H](C)/C=C(\C)[C@@H](O)[C@@H](OC)C(=O)[C@H](C)C[C@H](C)/C=C/C=C/C=C/1C [Deforolimus (Ridaforolimus)] | 1.27 ± 0.021
O=C1NC(=O)[C@@H](c2cn3c4c(cccc24)CCC3)[C@@H]1c1c[nH]c2ccccc12 [ARQ 197 (Tivantinib)] | 1.07 ± 0.014
COc1cccc2cc(-c3nc([C@H]4CC[C@H](C(=O)O)CC4)n4ncnc(N)c34)[nH]c12 | 1.19 ± 0.11

Structure (SMILES) | cell viability
CO[C@H]1C[C@@H]2CC[C@@H](C)[C@@](O)(O2)C(=O)C(=O)N2CCCC[C@H]2C(=O)O[C@H]([C@H](C)C[C@@H]2CC[C@@H](OC(=O)C(C)(CO)CO)[C@H](OC)C2)CC(=O)[C@H](C)/C=C(\C)[C@@H](O)[C@@H](OC)C(=O)[C@H](C)C[C@H](C)/C=C/C=C/C=C/1C [Temsirolimus (Torisel)] | 0.934 ± 0.0028
CC(C)(O)CC(=O)NCCn1ccc2ncnc(Nc3ccc(Oc4cccc(C(F)(F)F)c4)c(Cl)c3)c21 | 0.959 ± 0.058
CCCS(=O)(=O)Nc1ccc(F)c(C(=O)c2c[nH]c3ncc(Cl)cc23)c1F | 0.837 ± 0.013
O=C(O)c1ccc2c(c1)nc(Nc1cccc(Cl)c1)c1ccncc12 [cx-4945 (Silmitasertib)] | 1 ± 0.092
COc1cc2c(Oc3ccc(NC(=O)C4(C(=O)Nc5ccc(F)cc5)CC4)cc3F)ccnc2cc1OCCCN1CCOCC1 | 1.03 ± 0.13
CN(C)CCOc1ccc(-c2nc(-c3ccncc3)c(-c3ccc4c(c3)CC/C4=N\O)[nH]2)cc1 | 1.11 ± 0.071
COc1cc2nccc(Oc3ccc(NC(=O)C4(C(=O)Nc5ccc(F)cc5)CC4)cc3)c2cc1OC [XL-184 free base (Cabozantinib)] | 0.9465 ± 0.0035
CN1CC[C@H](c2c(O)cc(O)c3c(=O)cc(-c4ccccc4Cl)oc23)[C@H](O)C1 [Flavopiridol hydrochloride] | 1.36 ± 0.11
S=C(NCc1ccc2c(c1)OCO2)N1CCN(c2ncnc3c2oc2ccccc23)CC1 [Amuvatinib (MP-470)] | 0.869 ± 0.013
Cn1cnc(N)c2ncnc1-2 [3-Methyladenine] | 0.867 ± 0.1
Clc1ccc(Nc2nnc(Cc3ccncc3)c3ccccc23)cc1 [Vatalanib dihydrochloride (PTK787)] | 0.925 ± 0.011
O=c1cc(-c2cccc3c2Sc2ccccc2S3)oc(N2CCOCC2)c1 | 0.875 ± 0.0042
CN1CCN(CCOc2cc(OC3CCOCC3)c3c(Nc4c(Cl)ccc5c4OCO5)ncnc3c2)CC1 [Saracatinib (AZD0530)] | 1.03 ± 0.047
CNC(=O)Nc1ccc(-c2nc(N3CC4CCC(C3)O4)c3cnn(C4CCC5(CC4)OCCO5)c3n2)cc1 | 1.16 ± 0.028
CO[C@H]1C[C@@H]2CC[C@@H](C)[C@@](O)(O2)C(=O)C(=O)N2CCCC[C@H]2C(=O)O[C@H]([C@H](C)C[C@@H]2CC[C@@H](OCCO)[C@H](OC)C2)CC(=O)[C@H](C)/C=C(\C)[C@@H](O)[C@@H](OC)C(=O)[C@H](C)C[C@H](C)/C=C/C=C/C=C/1C [Everolimus (RAD001)] | 1.26 ± 0.028
N#C/C(=C\c1ccc(O)c(O)c1)C(=O)NCc1ccccc1 | 0.94 ± 0.032
Cc1cc(CN2CCN(c3c(Br)cnc4nc(-c5ccc(N6CCN(C)CC6)cc5)[nH]c34)CC2)no1 | 1.08 ± 0.057
COc1cc2ncnc(Nc3cccc(Cl)c3)c2cc1OC [AG-1478 (Tyrphostin AG-1478)] | 0.9395 ± 0.005
